Structures are written as SMILES. Inconclusive results are not listed. Entries that show only a call come without a potency. Activity calls are given as the source filed them. Calls follow the shape of the dose curve; as a rule, active = well fitted curve in the direction sought with a large enough effect; inconclusive = small, poorly fitted or top-dose-only effect, or another doubt; inactive = no such curve, though single readings can be large; an effect the other way counts as inactive or inconclusive.

One experiment can be described thus: qHTS of pediatric cancer cell lines to identify multiple opportunities for drug repurposing: Primary screen for MG 63 (6-TG R) cells (AID 1347105). Also: nearly all actives have a fitted effect of over 50% in size. Also: potency is read from the fitted curve at half-maximal effect. The settings on record: MG 63 (6-TG R) viability, CellTiter-Glo, 48 h; series mostly up to 46 µM. In a few lines:
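Cells plated at 500-1,000/well in growth medium, compounds added after 5 h. MIPE tested at 11 points (from 0.78 nM), NPC at 8 points (from 0.59 nM). CellTiter-Glo luminescence after 48 h; concentration-response curves from primary screen.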
In general terms: Quantitative high-throughput screening tests each substance at several concentrations.
Regarding `CCO/N=C(\CC)C1=C(O)CC(c2c(C)cc(C)cc2C)CC1=O` (stereo unspecified), the Potency entry is “inactive”.
Same read-out and setting: then `CCCN1CCO[C@@H]2c3cc(O)ccc3OC[C@@H]21`, with “inactive”; and `C#C[C@]1(O)C=C[C@@H]2[C@@H]3CCC4=CC(=O)CC[C@@H]4[C@H]3CC[C@@]21CC`, with “inactive”.
The same measure, in the same setting: next, `O=C(NCC1CCOCC1)c1cnc(Nc2ccc(Cl)cc2Cl)nc1C(F)(F)F`: 29.6 µM (active); `CCCCOC(=O)c1ccccc1C(=O)OCc1ccccc1`: “inactive”; `Oc1ccc2c3c1O[C@H]1c4[nH]c5c(c4C[C@@]4(O)[C@@H](C2)N(CC2CC2)CC[C@]314)C[C@@]1(O)[C@H]2Cc3ccc(O)c4c3[C@@]1(CCN2CC1CC1)[C@H]5O4`: “inactive”.
As to `CCC(=O)O[C@@H]1C=C2CCC3C(CCC4(C)C3CC[C@@H]4OC(=O)CC)C2CC1` (stereo partly specified), the Potency result is “inactive”.
For `CCOP(=O)(OCC)C(C)NC(=O)N(CCCl)N=O` (stereo unspecified), the Potency result is “inactive”.
The same measure, in the same setting: then `Cc1cc(O)ccc1Cl`, with “inactive”.
On to `C#CC1(O)CCC2C3CCC4=CC(=O)CCC4(C)C3CCC21C` (stereo unspecified), for which the Potency result is “inactive”.
For `O=C1C(I)=CC(=C(c2cc(I)c(O)c(I)c2)c2ccccc2C(=O)O)C=C1I`, the Potency entry is “inactive”.
Still for that read-out and setting: then `CCCCCCCCc1ccc(O)cc1`, with “inactive”; and `CC(=O)Nc1ccc(OC[C@](C)(O)C(=O)Nc2ccc([N+](=O)[O-])c(C(F)(F)F)c2)cc1`, with “inactive”; and `C=C[C@@H]1CN2CCC1C[C@H]2[C@H](O)c1ccnc2ccccc12` (stereo partly specified), with “inactive”.
Same read-out and setting: next, `CCN(CC)C(=O)c1ccc(C2=CC3(CCNCC3)Oc3cccc(O)c32)cc1`: “inactive”; `CC(N[C@H]1C[C@H]1c1ccccc1)c1ccc2c(c1)OCCO2` (stereo partly specified): “inactive”.
Regarding `O=S(=O)(c1ccc(Cl)cc1)c1ccc(Cl)cc1`, the Potency result is “inactive”.

The next experiment in a line: qHTS of pediatric cancer cell lines to identify multiple opportunities for drug repurposing: Primary screen for control Hh wild type fibroblast cells (AID 1347106). Also: nearly all actives have a fitted effect of over 55% in size. Also: potency is read from the fitted curve at half-maximal effect. To be noted: Hh wild-type fibroblast viability, CellTiter-Glo luminescence, 48 h; series mostly up to 46 µM. In a few lines:
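Viability after 48 h compound treatment at 37C, 500-1,000 cells/well, read as ATP luminescence with CellTiter-Glo. Primary screens used 11-point (MIPE, 0.78 nM-46 µM) or 8-point (NPC, 0.59 nM-46 µM) final concentrations; follow-up screens used 11-point dilutions.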
As to `CCO/N=C(\CC)C1=C(O)CC(c2c(C)cc(C)cc2C)CC1=O` (stereo unspecified), the Potency entry was “inactive”.
The same measure, in the same setting: next, `CCCN1CCO[C@@H]2c3cc(O)ccc3OC[C@@H]21`: “inactive”; `C#C[C@]1(O)C=C[C@@H]2[C@@H]3CCC4=CC(=O)CC[C@@H]4[C@H]3CC[C@@]21CC`: “inactive”.
In the case of `O=C(NCC1CCOCC1)c1cnc(Nc2ccc(Cl)cc2Cl)nc1C(F)(F)F`, the Potency entry is “inactive”.
Turning to `C[C@@H]1CC[C@H]2[C@@H](C)C(=O)O[C@@H]3O[C@@]4(C)CC[C@H]1[C@]32OO4`, the Potency result was “inactive”.
As to `CC1(C)CC/C(=C/c2ccc(Cl)cc2)C1(O)Cn1cncn1` (stereo unspecified), the Potency result is “inactive”.
As to `CCCCOC(=O)c1ccccc1C(=O)OCc1ccccc1`, the Potency entry is “inactive”.
Take `CO/C=C(/C(=O)OC)c1ccccc1Oc1cc(Oc2ccccc2C#N)ncn1`: the Potency entry was “inactive”.
With `CC[C@H]1C=CC=CC[C@@H](C)[C@H](O)[C@@](C)(O)C(=O)[C@@H](C)[C@H](O)[C@@H](C)C(=O)[C@@H](C)[C@H](O)[C@@H](C)C=CC(=O)O[C@@H]2[C@@H](C)[C@H](CC1)O[C@]1(CC[C@H](C)[C@H](C[C@@H](C)O)O1)[C@H]2C`, the Potency entry is “inactive”.
Still for that read-out and setting: then `ClC1=C(Cl)[C@]2(Cl)[C@@H]3[C@@H]4C[C@@H]([C@H]5O[C@@H]45)[C@@H]3[C@@]1(Cl)C2(Cl)Cl`, with “inactive”; and `CCCCCCCCCC(CC)c1ccc(S(=O)(=O)O)cc1` (stereo unspecified), with “inactive”.
Same read-out and setting: then `Nc1ccc(N=Nc2ccccc2)cc1`, with “inactive”; and `C[C@](O)(COc1ccc(C#N)cc1)C(=O)Nc1ccc(C#N)c(C(F)(F)F)c1`, with “inactive”; and `CCCCCC[C@H]1C(=O)O[C@H](C)[C@H](NC(=O)c2cccc(NC=O)c2O)C(=O)O[C@@H](C)[C@@H]1OC(=O)CC(C)C`, with “inactive”.
The same measure, in the same setting: next, `C#CC1(O)CCC2C3CCC4=CC(=O)CCC4(C)C3CCC21C` (stereo unspecified): “inactive”; `O=C1C(I)=CC(=C(c2cc(I)c(O)c(I)c2)c2ccccc2C(=O)O)C=C1I`: “inactive”.
As for `CC(=O)Nc1ccc(OC[C@](C)(O)C(=O)Nc2ccc([N+](=O)[O-])c(C(F)(F)F)c2)cc1`, the Potency entry is “inactive”.
Consider `CCN(CC)C(=O)c1ccc(C2=CC3(CCNCC3)Oc3cccc(O)c32)cc1`, for which the Potency entry is “inactive”.
On the same count and under the same terms, next, `CC=C(C)C(=O)N[C@@H](c1ccccc1)[C@@H](O)C(=O)O[C@H]1C[C@@]2(O)[C@@H](OC(=O)c3ccccc3)[C@@H]3[C@]4(OC(C)=O)CO[C@@H]4C[C@H](O)[C@@]3(C)C(=O)[C@H](OC(C)=O)C(=C1C)C2(C)C`: “inactive”; `O=S(=O)(c1ccc(Cl)cc1)c1ccc(Cl)cc1`: “inactive”; `COc1nn(CSP(=S)(OC)OC)c(=O)s1`: “inactive”.
As to `S=C(SSC(=S)N1CCCCC1)N1CCCCC1`, the Potency is 1.06 µM (active).

A further experiment in a line: qHTS of pediatric cancer cell lines to identify multiple opportunities for drug repurposing: Primary screen for Rh30 cells (AID 1347107). Also: nearly all actives have a fitted effect of over 75% in size. The settings on record: Rh30 rhabdomyosarcoma viability, CellTiter-Glo luminescence, 48 h; series mostly up to 46 µM. In a few lines: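 Cells (500-1,000/well) rested 5 h, then received compounds for 48 h; metabolically active cells were measured by CellTiter-Glo luminescence. Final concentrations spanned up to 46 µM (MIPE, 11-point) or 0.59 nM-46 µM (NPC, 8-point) in primary screens, 11-point in follow-ups.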
Take `CCO/N=C(\CC)C1=C(O)CC(c2c(C)cc(C)cc2C)CC1=O` (stereo unspecified): the Potency result was “inactive”.
`CCCN1CCO[C@@H]2c3cc(O)ccc3OC[C@@H]21`: the Potency result is “inactive”.
Same read-out and setting: next, `Cc1c(N)nc([C@H](CC(N)=O)NC[C@@H](N)C(N)=O)nc1C(=O)N[C@H](C(=O)N[C@@H](C)[C@H](O)[C@@H](C)C(=O)N[C@@H](C(=O)NCCc1nc(-c2nc(C(=O)NCCC[S+](C)C)cs2)cs1)[C@@H](C)O)C(O[C@H]1O[C@H](CO)[C@H](O)[C@@H](O)[C@@H]1O[C@H]1O[C@H](CO)[C@@H](O)[C@H](OC(N)=O)[C@H]1O)c1cnc[nH]1` (stereo partly specified): “inactive”.
On the same count and under the same terms, then `CC(C)[C@H]1C(=O)N[C@H](CO)Cc2c[nH]c3cccc(c23)N1C`, with “inactive”; and `C#C[C@]1(O)C=C[C@@H]2[C@@H]3CCC4=CC(=O)CC[C@@H]4[C@H]3CC[C@@]21CC`, with “inactive”; and `O=C(NCC1CCOCC1)c1cnc(Nc2ccc(Cl)cc2Cl)nc1C(F)(F)F`, with “inactive”.
Still for that read-out and setting: then `CC1(C)CC/C(=C/c2ccc(Cl)cc2)C1(O)Cn1cncn1` (stereo unspecified), with “inactive”.
Regarding `CCCCOC(=O)c1ccccc1C(=O)OCc1ccccc1`, the Potency entry was “inactive”.
For `Oc1ccc2c3c1O[C@H]1c4[nH]c5c(c4C[C@@]4(O)[C@@H](C2)N(CC2CC2)CC[C@]314)C[C@@]1(O)[C@H]2Cc3ccc(O)c4c3[C@@]1(CCN2CC1CC1)[C@H]5O4`, the Potency result was “inactive”.
Same read-out and setting: then `CC[C@H]1C=CC=CC[C@@H](C)[C@H](O)[C@@](C)(O)C(=O)[C@@H](C)[C@H](O)[C@@H](C)C(=O)[C@@H](C)[C@H](O)[C@@H](C)C=CC(=O)O[C@@H]2[C@@H](C)[C@H](CC1)O[C@]1(CC[C@H](C)[C@H](C[C@@H](C)O)O1)[C@H]2C`, with “inactive”.
Same read-out and setting: next, `ClC1=C(Cl)[C@]2(Cl)[C@@H]3[C@@H]4C[C@@H]([C@H]5O[C@@H]45)[C@@H]3[C@@]1(Cl)C2(Cl)Cl`: “inactive”.
On the same count and under the same terms, next, `CCCCCCCCCC(CC)c1ccc(S(=O)(=O)O)cc1` (stereo unspecified): “inactive”.
For the compound `CCC(=O)O[C@@H]1C=C2CCC3C(CCC4(C)C3CC[C@@H]4OC(=O)CC)C2CC1` (stereo partly specified), the Potency result is “inactive”.
The same measure, in the same setting: then `C[C@](O)(COc1ccc(C#N)cc1)C(=O)Nc1ccc(C#N)c(C(F)(F)F)c1`, with “inactive”.
The same measure, in the same setting: next, `CCOP(=O)(OCC)C(C)NC(=O)N(CCCl)N=O` (stereo unspecified): “inactive”; `CC1(N2CCC(n3c([C@@H]4CCCNC4)nc4ccccc43)CC2)CCCCCCC1`: “inactive”.
Take `Cc1cc(O)ccc1Cl`: the Potency entry is “inactive”.
Same read-out and setting: next, `C#CC1(O)CCC2C3CCC4=CC(=O)CCC4(C)C3CCC21C` (stereo unspecified): “inactive”; `O=C1C(I)=CC(=C(c2cc(I)c(O)c(I)c2)c2ccccc2C(=O)O)C=C1I`: “inactive”.
Regarding `CCCCCCCCc1ccc(O)cc1`, the Potency result is “inactive”.
The same measure, in the same setting: next, `CC(=O)Nc1ccc(OC[C@](C)(O)C(=O)Nc2ccc([N+](=O)[O-])c(C(F)(F)F)c2)cc1`: “inactive”; `CCN(CC)C(=O)c1ccc(C2=CC3(CCNCC3)Oc3cccc(O)c32)cc1`: “inactive”.
As to `CC(N[C@H]1C[C@H]1c1ccccc1)c1ccc2c(c1)OCCO2` (stereo partly specified), the Potency result was “inactive”.
Consider `CC=C(C)C(=O)N[C@@H](c1ccccc1)[C@@H](O)C(=O)O[C@H]1C[C@@]2(O)[C@@H](OC(=O)c3ccccc3)[C@@H]3[C@]4(OC(C)=O)CO[C@@H]4C[C@H](O)[C@@]3(C)C(=O)[C@H](OC(C)=O)C(=C1C)C2(C)C`, for which the Potency result was “inactive”.
Take `COc1ccc(CC2NCCc3cc(OC)c(OC)cc32)cc1OC` (stereo unspecified): the Potency entry was “inactive”.
The same measure, in the same setting: then `O=S(=O)(c1ccc(Cl)cc1)c1ccc(Cl)cc1`, with “inactive”; and `S=C(SSC(=S)N1CCCCC1)N1CCCCC1`, with “inactive”.
